Experimental data reported in PubChem BioAssay AID1259325 (C. David Weaver Laboratory, Vanderbilt University, 2017).
Hit rate of the full screen: of about 63,000 compounds, about 30 (0.05%) were called active. How the calls were made is not given here. Not all results are given here.

The compounds below were run against G protein-activated inward rectifier potassium channel 2 (Homo sapiens) (UniProt P48051) (assay: opens human GIRK2 potassium channels (AID 1259325)). Details: HEK293-GIRK2 thallium flux, Thallos fluorescence, MPD.
Sequence of G protein-activated inward rectifier potassium channel 2 (Homo sapiens) (P48051 whole entry, looked up): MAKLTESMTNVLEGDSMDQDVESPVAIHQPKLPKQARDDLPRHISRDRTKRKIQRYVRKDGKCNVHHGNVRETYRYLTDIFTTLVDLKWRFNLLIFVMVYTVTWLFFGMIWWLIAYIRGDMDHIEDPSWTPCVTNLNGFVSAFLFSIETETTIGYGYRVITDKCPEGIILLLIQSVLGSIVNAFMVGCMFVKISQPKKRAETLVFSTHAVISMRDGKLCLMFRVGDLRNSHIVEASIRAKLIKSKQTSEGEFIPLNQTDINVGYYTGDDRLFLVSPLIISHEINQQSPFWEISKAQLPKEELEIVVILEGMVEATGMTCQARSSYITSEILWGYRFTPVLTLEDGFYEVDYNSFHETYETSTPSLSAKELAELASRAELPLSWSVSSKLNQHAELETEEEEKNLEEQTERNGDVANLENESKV

outcome, inactive:
O=S(=O)(c1ccccc1F)N(CCc1cccs1)Cc1ccoc1
COc1ccc(Nc2c(C(=O)N3CCCCC3)cnc3nc(C)ccc23)cc1OC
O=S(=O)(NCCC(O)c1ccoc1)c1ccc(F)c(Cl)c1 (centres undefined)
COC(=O)c1ccc2c(=O)n(CCC(=O)NCCN3CCCc4ccccc43)c(=S)[nH]c2c1
Cc1nc2sc(C)c(C)n2c(=O)c1NC(=O)c1ccccc1C(F)(F)F
COC(=O)Nc1nc2c(s1)CN(C(=O)c1cccc(C#N)c1)CC2
COc1cc(NC(=O)c2cnccn2)ccc1N1CCCC1=O
Cc1nn(-c2ccccc2)c(C)c1N1CCN(S(=O)(=O)c2cccs2)CC1
Cn1cccc1C(=O)N1CCN(Cc2nncn2-c2ccccc2F)CC1
Cc1cn2c3c(=O)n(C/C=C/c4ccccc4)c(=O)n(C)c3nc2n1-c1ccccc1O
CCCCN(C)C(=O)c1cc2c(=O)n3ccccc3nc2n1CCCOC
COc1ccc(OC)c(S(=O)(=O)NCC(c2ccc(F)cc2)N2CCOCC2)c1 (centres undefined)
CCOC(=O)c1cnn2ccc(NC(=O)c3cnn(-c4ccccc4)c3C)cc12
COc1ccc(C(O)CN2CCN(c3cccc(C)c3C)CC2)cc1 (centres undefined)
Cc1cc(NC(=O)C2CCN(C(=O)C3(c4ccccc4)CCOCC3)CC2)no1
COc1cccc(C(=O)Oc2ccc(/C=C/c3ccccn3)cc2)c1
Nc1cc2cc(Br)ccc2cn1
COc1ncccc1C(=O)NCCn1nc(C2CC2)n(-c2ccccc2)c1=O
CCc1cc2c(=O)n(Cc3ccco3)c(SCc3cc(=O)[nH][nH]3)nc2s1
Cc1cc(N2CCN(CCO)CC2)n2nc(C(F)(F)F)c(-c3ccc(Cl)cc3)c2n1
CCOc1ccc(N(C)S(=O)(=O)c2ccsc2C(=O)NCCC2=CCCCC2)cc1
CCC(=O)Nc1cc(-c2ccco2)nn1-c1nc2c(c(=O)[nH]1)CCC2
O=C(CCC(=O)N1CC(c2nc(-c3cccs3)no2)C1)c1ccccc1
Cc1ccc(Cl)c(-n2nnc(C(=O)Nc3ccccc3Cl)c2C)c1
O=C(NCC(=O)N1CCN(c2cc(-n3cccc3)ncn2)CC1)c1ccccc1
O=C(Nc1ccc2c(c1)OCO2)Nc1ccccc1NC(=O)c1ccccc1F
O=S(=O)(NC1CCN(c2ccc(-c3ccccc3Cl)nn2)CC1)c1cccs1
O=C(CN1CCN(c2ccccc2F)C1=O)Nc1ccc(OC(F)(F)F)cc1
CCOC(=O)N1CCc2c(sc(NC(=O)c3ccc(C)c(C)c3)c2-c2nc3ccccc3s2)C1
Cc1nnc(NC(=O)C2CCN(c3ccc(-c4ccco4)nn3)CC2)s1
Cc1cc(-c2ccccc2)nc2cc(-c3nc(-c4cccs4)no3)nn12
CCCCCNC(=O)c1sc(-c2nnn(-c3ccc(F)cc3)c2C)nc1C
Cc1ccc2[nH]c3c(=O)n(CC(=O)N4CCN(c5cccc(C(F)(F)F)c5)CC4)cnc3c2c1
COc1ccc(NCCN2N=C(C)C(C)n3c2nc2c3c(=O)n(C)c(=O)n2C)cc1 (centres undefined)
